Source: PubChem BioAssay
Activity calls are given as the source filed them.

Columns and labels:
[1] = tested on: Human papillomavirus type 1a protein E7 (residues 44-93); assay: HPV1a E7 fragment binders on microarrays, primary screen, biochemical, small-molecule microarray, residues 44-93, 635 nm fluorescence (AID 1108); conditions: small-molecule microarray binding, fluorescence 635 nm; higher = more signal;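 also: E7 fragment applied at 1 µg/mL in TBST for 1 h at 4 C; score combines spot fluorescence with its signal to noise ratio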
[2] = modulators of HCV replicon luciferase signal, primary screen, HCV replication inhibitor project, Huh7 cells, luciferase reporter (AID 1109); conditions: 48 h, higher = more signal;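 also: huh7 hepatoma cells harbouring a luciferase neomycin HCV replicon reporter; luciferase luminescence as measure of HCV replicon replication; test concentration not given here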
[3] = biological target: Left-right determination factor 2 (Homo sapiens) (UniProt O00292); assay: LEFTY2 binders on small-molecule microarrays, primary screen, biochemical, small-molecule microarray, 635 nm fluorescence scan (AID 1110); conditions: LEFTY2 binding, higher = more signal
[4] = biological target: Calmodulin-1 (Homo sapiens) (UniProt P0DP23); assay: CALM1 binders on microarrays, EGTA buffer, profiling panel, biochemical, small-molecule microarray, Cy5-labelled CALM1 (AID 1111); conditions: Cy5-CALM1 binding fluorescence, higher = more signal;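 also: labelled calmodulin applied in Tris saline Tween buffer holding calcium plus EGTA and DTT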
[5] = biological target: Calmodulin-1 (Homo sapiens) (UniProt P0DP23); assay: calcium-bound CALM1 binders on microarrays, profiling panel, artefact control for SMM control-protein annotation, biochemical, small-molecule microarray, Cy5-labelled CALM1, plus calcium (AID 1112); conditions: Cy5-CALM1 binding fluorescence, higher = more signal;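 also: score merges spot fluorescence with signal to noise from triplicate slides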
[6] = small-molecule microarray binders of probe aWnt5a, primary screen, biochemical, biotinylated probe, 635/667 nm fluorescence (AID 1113); conditions: higher = more signal;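 also: score merges 667 nm fluorescence intensity with signal-to-noise per printed feature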
[7] = small-molecule microarray binders of probe aShh, primary screen, biochemical, biotinylated probe, 635/667 nm fluorescence (AID 1114); conditions: higher = more signal;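 also: probe is biotin-labelled aShh protein from a stem cell growth factor screen; measures binding of labelled protein to compounds printed on the slide; score merges feature fluorescence at 667 nm with signal-to-noise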
[8] = small-molecule microarray binders of probe aNog, primary screen, biochemical, biotinylated probe, 635/667 nm fluorescence (AID 1115); conditions: higher = more signal;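 also: probe is biotinylated aNog protein used at 0.15 µg/mL for 1 h at 4 C; z-score combines 667 nm fluorescence of each spot with its signal to noise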
[9] = biological target: Torsin-1A-interacting protein 1 (Homo sapiens) (UniProt Q5JTV8); assay: LAP1 binders from COS7 cell lysate, primary screen, small-molecule microarray, 635/667 nm fluorescence (AID 1116); conditions: COS7-hLAP1 lysate binding, 635 nm fluorescence, higher = more signal
[10] = biological target: Alpha-bungarotoxin (Bungarus multicinctus) (UniProt P60615); assay: alpha-bungarotoxin binders on microarray, profiling panel, artefact control for SMM control protein annotation, biochemical, small-molecule microarray, Alexa647 label, 635/667 nm fluorescence (AID 1117); conditions: alpha-BTX-A647 binding fluorescence, higher = more signal
[11] = biological target: Albumin (Bos taurus) (UniProt P02769); assay: bovine serum albumin binders on microarray, profiling panel, artefact control for SMM control protein annotation, biochemical, small-molecule microarray, Alexa647 label, 635/667 nm fluorescence (AID 1118); conditions: BSA-A647 binding, fluorescence 635 nm, higher = more signal;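 also: score merges 667 nm emission intensity and signal-to-noise per printed compound spot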
[12] = small-molecule microarray binders of probe aXIP, primary screen, biochemical, NeuroSMM set, 635/667 nm fluorescence (AID 1119); conditions: higher = more signal, called active from +8 up or from −8 down;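 also: probe is the protein aXip251-270 applied at 1 µg/mL to compound-printed slides; binding of probe to printed compounds measured as 667 nm fluorescence plus signal to noise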
[13] = small-molecule binders of probe aNOTCH3, primary screen, biochemical, small-molecule microarray, 635/667 nm fluorescence (AID 1120); conditions: higher = more signal;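 also: probe is a biotin-tagged antibody raised against NOTCH3 rather than NOTCH3 protein; score merges spot fluorescence near 667 nm with spot signal to noise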
[14] = small-molecule binders of probe aNOTCH2, primary screen, biochemical, small-molecule microarray, 635/667 nm fluorescence (AID 1121); conditions: higher = more signal;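 also: score merges feature fluorescence read at 667 nm with its signal to noise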
[15] = biological target: Carbonic anhydrase 2 (Homo sapiens) (UniProt P00918); assay: CAII small-molecule binders, profiling panel, biochemical, small-molecule microarray, Alexa647-labelled CAII (AID 1122); conditions: CAII-A647 binding fluorescence, higher = more signal
[16] = COS7 lysate on small-molecule microarray, probe aHis, 635 nm (AID 1123); conditions: COS7 cell lysate, fluorescence, higher = more signal;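 also: z-score combines 667nm fluorescence intensity with signal-to-noise per printed compound spot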
[17] = compound binding in COS7 lysate, probe aLAP1, primary screen, cell lysate, small-molecule microarray (AID 1124); conditions: probe aLAP1, fluorescence, higher = more signal;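 also: lysate comes from COS7 cells expressing LAP1 and is applied at 0.3 µg/mL; score merges spot fluorescence near 667 nm with signal-to-noise over triplicate slides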
[18] = tested on: Sam68 (KHDRBS1); assay: Sam68 small-molecule binders, primary screen, biochemical, small-molecule microarray, 635 nm fluorescence (AID 1125); conditions: small-molecule microarray binding, higher = more signal;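 also: score merges 667 nm channel intensity with signal to noise over triplicate slides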
[19] = tested on: Chordin-like protein 2 (CHRDL2); assay: CHRDL2 small-molecule binders, primary screen, biochemical, small-molecule microarray, 635 nm fluorescence (AID 1126); conditions: small-molecule microarray binding, fluorescence 635 nm; higher = more signal;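 also: printed compound slides probed with Chrdl2 protein at 4 µg/mL for 1 h at 4 C; score merges 667 nm emission intensity with signal to noise over three replicate slides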
[20] = biological target: Concanavalin-A (Canavalia ensiformis) (UniProt P02866); assay: ConA small-molecule binders, primary screen, artefact control for SMM control protein annotation, biochemical, small-molecule microarray, Alexa647 label, 635 nm (AID 1127); conditions: ConA-A647 binding fluorescence, higher = more signal;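 also: z combines 667 nm emission intensity with signal-to-noise across three replicate slides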
Concanavalin-A (Canavalia ensiformis), sequence (P02866 whole entry, looked up): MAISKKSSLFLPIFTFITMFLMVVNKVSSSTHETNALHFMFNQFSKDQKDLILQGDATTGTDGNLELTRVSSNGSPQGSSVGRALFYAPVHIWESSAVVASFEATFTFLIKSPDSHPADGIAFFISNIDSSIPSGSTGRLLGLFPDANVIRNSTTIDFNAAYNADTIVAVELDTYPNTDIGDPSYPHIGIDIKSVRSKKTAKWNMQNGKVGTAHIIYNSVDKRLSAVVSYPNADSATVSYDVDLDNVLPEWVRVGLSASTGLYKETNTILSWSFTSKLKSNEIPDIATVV

Alpha-bungarotoxin (Bungarus multicinctus), sequence (P60615 whole entry, looked up): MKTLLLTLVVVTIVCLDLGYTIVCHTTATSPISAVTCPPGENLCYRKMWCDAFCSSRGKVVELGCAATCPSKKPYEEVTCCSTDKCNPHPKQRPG
Left-right determination factor 2 (Homo sapiens), sequence (O00292 whole entry, looked up): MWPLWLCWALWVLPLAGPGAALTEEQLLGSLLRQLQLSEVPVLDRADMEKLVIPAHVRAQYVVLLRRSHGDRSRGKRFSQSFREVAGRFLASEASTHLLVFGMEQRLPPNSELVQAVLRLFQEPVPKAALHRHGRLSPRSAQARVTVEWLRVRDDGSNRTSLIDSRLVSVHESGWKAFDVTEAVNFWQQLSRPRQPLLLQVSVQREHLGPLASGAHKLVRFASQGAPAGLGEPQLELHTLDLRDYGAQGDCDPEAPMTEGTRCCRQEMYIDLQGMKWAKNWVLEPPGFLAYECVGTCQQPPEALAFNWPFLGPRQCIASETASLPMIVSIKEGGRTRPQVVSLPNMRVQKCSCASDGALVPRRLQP
Torsin-1A-interacting protein 1 (Homo sapiens), sequence (Q5JTV8 whole entry, looked up): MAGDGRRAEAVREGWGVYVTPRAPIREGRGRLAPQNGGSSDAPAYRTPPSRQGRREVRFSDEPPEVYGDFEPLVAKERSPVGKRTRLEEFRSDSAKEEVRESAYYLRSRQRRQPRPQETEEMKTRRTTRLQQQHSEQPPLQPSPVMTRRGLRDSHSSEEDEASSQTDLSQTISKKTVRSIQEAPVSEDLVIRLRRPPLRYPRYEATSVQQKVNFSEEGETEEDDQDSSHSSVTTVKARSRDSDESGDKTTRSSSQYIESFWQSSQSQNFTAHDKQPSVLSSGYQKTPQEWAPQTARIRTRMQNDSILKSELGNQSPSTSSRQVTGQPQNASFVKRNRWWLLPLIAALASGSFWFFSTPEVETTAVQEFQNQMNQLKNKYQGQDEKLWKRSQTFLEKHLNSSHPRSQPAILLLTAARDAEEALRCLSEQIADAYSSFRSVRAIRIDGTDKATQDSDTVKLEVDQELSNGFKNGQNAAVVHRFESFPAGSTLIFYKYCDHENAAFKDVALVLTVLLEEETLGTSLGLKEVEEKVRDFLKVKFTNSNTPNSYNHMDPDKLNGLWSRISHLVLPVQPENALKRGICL
Albumin (Bos taurus), sequence (P02769 whole entry, looked up): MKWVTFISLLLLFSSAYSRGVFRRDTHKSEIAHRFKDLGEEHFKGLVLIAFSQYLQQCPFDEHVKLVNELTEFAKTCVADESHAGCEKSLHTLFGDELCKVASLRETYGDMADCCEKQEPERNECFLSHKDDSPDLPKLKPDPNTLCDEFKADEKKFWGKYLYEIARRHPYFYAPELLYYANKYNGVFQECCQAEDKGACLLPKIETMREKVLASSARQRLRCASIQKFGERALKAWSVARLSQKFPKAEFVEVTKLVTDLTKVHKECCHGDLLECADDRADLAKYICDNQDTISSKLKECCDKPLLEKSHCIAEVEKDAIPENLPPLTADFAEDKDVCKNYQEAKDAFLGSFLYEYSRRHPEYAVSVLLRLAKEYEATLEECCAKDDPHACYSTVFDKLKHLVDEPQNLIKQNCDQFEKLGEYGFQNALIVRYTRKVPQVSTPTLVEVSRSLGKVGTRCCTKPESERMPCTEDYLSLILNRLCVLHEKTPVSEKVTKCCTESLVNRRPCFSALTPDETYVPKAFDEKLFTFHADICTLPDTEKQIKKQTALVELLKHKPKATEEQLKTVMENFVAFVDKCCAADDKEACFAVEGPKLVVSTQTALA

With `CC[C@@H](c1ccccc1)n1c(=O)n2n(c1=O)[C@H]1[C@H](O)[C@@H]3O[C@@H]3C(=NOCC(C)C)[C@H]1CC2` the composite z-score [1] was 0.284, the z-score [2] was -2.11 and the composite z-score [3] was 0.143. For the same compound, the composite z-score [4] was -0.0128, the composite z-score [5] was -0.178 and the composite z-score [6] was -0.12. It also gave a composite z-score [7] of -0.14, a composite z-score [8] of -0.407 and a composite z-score [9] of 0.107. The composite z-score [10] was -0.088, the composite z-score [11] was -0.231 and the composite Z-score [12] was -0.0127 (inactive). It also gave a composite z-score [13] of -0.0189, a composite z-score [14] of -0.0986 and a composite z-score [15] of 0.308. The composite z-score [16] was 0.0644, the composite z-score [17] was 0.422 and the composite z-score [18] was 0.362. The composite z-score [19] was -0.086 and the composite z-score [20] was 0.0275.
`C#C[C@@H]1Oc2ccccc2S(=O)(=O)N2CCC[C@H]12` gave a composite z-score [1] of -0.638, a z-score [2] of 0.206 and a composite z-score [3] of 0.273. It also gave a composite z-score [4] of -0.593, a composite z-score [5] of -0.867 and a composite z-score [6] of 0.0391. For the same compound, the composite z-score [7] was 0.0893, the composite z-score [8] was 0.186 and the composite z-score [9] was 0.237. For the same compound, the composite z-score [10] was -0.302, the composite z-score [11] was -0.13 and the composite Z-score [12] was 0.235 (inactive). The composite z-score [13] was -0.063, the composite z-score [14] was -0.185 and the composite z-score [15] was 0.256. For the same compound, the composite z-score [16] was -1.2, the composite z-score [17] was -0.34 and the composite z-score [18] was -1.29. The composite z-score [19] was 0.424 and the composite z-score [20] was -0.512.
Compound `CC(CCN1CCc2nc(-c3ccccc3)c(-c3ccccc3)cc2C1)=NO[C@@H](C)c1cn([C@H](CO)Cc2ccccc2)nn1` has a composite z-score [1] of -0.127, a z-score [2] of -0.985 and a composite z-score [3] of 0.555. It also gave a composite z-score [4] of 0.0845, a composite z-score [5] of 0.444 and a composite z-score [6] of -0.139. It also gave a composite z-score [7] of -0.221, a composite z-score [8] of -0.305 and a composite z-score [9] of -0.273. The composite z-score [10] was 1.42, the composite z-score [11] was 0.908 and the composite Z-score [12] was 0.715 (inactive). For the same compound, the composite z-score [13] was 0.0242, the composite z-score [14] was -0.117 and the composite z-score [15] was 0.526. The composite z-score [16] was -0.478, the composite z-score [17] was -0.208 and the composite z-score [18] was -0.163. For the same compound, the composite z-score [19] was 0.0808 and the composite z-score [20] was -0.602.
Work on `Cc1ccc(S(=O)(=O)N[C@@H]2COC(=O)[C@H](C)COC(=O)CC=C[C@H]2C)cc1` yielded a composite z-score [1] of -0.45, a z-score [2] of 0.668 and a composite z-score [3] of 0.602. For the same compound, the composite z-score [4] was -0.163, the composite z-score [5] was -0.964 and the composite z-score [6] was -0.13. For the same compound, the composite z-score [7] was -0.117, the composite z-score [8] was -0.425 and the composite z-score [9] was 0.438. The composite z-score [10] was 0.0762, the composite z-score [11] was -0.601 and the composite Z-score [12] was -0.186 (inactive). It also gave a composite z-score [13] of -0.224, a composite z-score [14] of -0.0817 and a composite z-score [15] of -0.271. It also gave a composite z-score [16] of -0.32, a composite z-score [17] of -0.7 and a composite z-score [18] of 0.0715. For the same compound, the composite z-score [19] was 1.23 and the composite z-score [20] was -0.0405.
`O=C1O[C@@H](c2ccccc2)[C@@H](c2ccccc2)N2[C@@H](c3ccc(OCCO)cc3)[C@]3(C(=O)Nc4ccccc43)[C@@H](C(=O)N3CCN(c4ncccn4)CC3)[C@H]12` gave a composite z-score [1] of 1.35, a z-score [2] of -2.4 and a composite z-score [3] of 0.773. It also gave a composite z-score [4] of 0.0357, a composite z-score [5] of -0.355 and a composite z-score [6] of -0.0685. It also gave a composite z-score [7] of 0.0044, a composite z-score [8] of 0.751 and a composite z-score [9] of 0.96. The composite z-score [10] was 1.53, the composite z-score [11] was 0.162 and the composite Z-score [12] was 0.338 (inactive). For the same compound, the composite z-score [13] was 0.0824, the composite z-score [14] was -0.091 and the composite z-score [15] was 0.403. For the same compound, the composite z-score [16] was 1.84, the composite z-score [17] was 0.88 and the composite z-score [18] was 1.3. The composite z-score [19] was 0.902 and the composite z-score [20] was 1.15.
For `C=C(/C(=C/C[C@@H](OC(=O)c1ccncc1)c1ccc(OCCO)cc1)c1cnc2ccccc2c1)C(C)C`, the composite z-score [1] was 0.901, the z-score [2] was -3.18 and the composite z-score [3] was 0.466. The composite z-score [4] was 0.193, the composite z-score [5] was -0.583 and the composite z-score [6] was -0.272. The composite z-score [7] was -0.0234, the composite z-score [8] was -0.302 and the composite z-score [9] was 2.75. For the same compound, the composite z-score [10] was 1.26, the composite z-score [11] was 0.155 and the composite Z-score [12] was -0.128 (inactive). It also gave a composite z-score [13] of 0.201, a composite z-score [14] of -0.134 and a composite z-score [15] of 0.675. It also gave a composite z-score [16] of -0.842, a composite z-score [17] of 0.727 and a composite z-score [18] of 1.22. For the same compound, the composite z-score [19] was 0.952 and the composite z-score [20] was 1.08.
